Source: PubChem
HCV inhibitor: HCV inhibition | AID 651820 | 340,000 tested, 3.4% active | Huh7.5.1 HCVcc-Cre infection, luciferase reporter, 44 h | Potency, µM (highest dose often 41.8 µM), inactives show at the highest dose activity change, negative = inhibition, most hits filed as inhibitors; also: potency is read from the fitted curve at half-maximal effect
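After 44 h co-culture of compound, cells and HCVcc-Cre (~0.5 moi), substrate is added for 15 min at room temperature and luciferase measured over 15 sec. Cells were seeded at 1,000/well and pre-cultured 4 h.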
AmpC inh detg: AmpC beta-lactamase inhibition with detergent present. AID 485294. 370,000 tested, 0.041% active. Potency, µM (top dose mostly 114 µM), for inactives: top-dose activity change, negative = inhibition, most hits filed as inhibitors. AmpC hydrolysis of nitrocefin, absorbance 480 nm, 0.01% Triton;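 also: potency is read from the fitted curve at half-maximal effect; 0% = no-compound wells and -100% = no-enzyme wells; nearly all actives have a fitted effect of over 25% in size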
Target sequence (P00811 whole entry, looked up): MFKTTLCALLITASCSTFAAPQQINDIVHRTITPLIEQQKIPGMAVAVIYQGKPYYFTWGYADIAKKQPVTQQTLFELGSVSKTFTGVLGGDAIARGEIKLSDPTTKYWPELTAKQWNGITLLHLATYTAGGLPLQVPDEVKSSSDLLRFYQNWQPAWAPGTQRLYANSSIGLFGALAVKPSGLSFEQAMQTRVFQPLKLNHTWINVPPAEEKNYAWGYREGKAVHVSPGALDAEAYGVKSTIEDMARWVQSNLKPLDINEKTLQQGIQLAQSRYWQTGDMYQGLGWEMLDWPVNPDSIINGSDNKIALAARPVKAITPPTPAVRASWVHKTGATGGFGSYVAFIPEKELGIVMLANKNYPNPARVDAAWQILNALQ
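20 mM phosphate pH 7.0 + 0.01% (detergent screen) or 0.0001% Triton X-100; 5.3 nM AmpC reagent; cpd preinc 15 min RT; nitrocefin (800 uM stock) to start; A480 q20 s × 4 min; Activity was normalised to no-enzyme and no-compound control wells.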
FMDV antiviral: foot and mouth disease virus antiviral activity | FMDV antiviral cell-based qHTS | Potency, µM (highest dose often 57.9 µM), for inactives: at the top dose activity change, negative = inhibition, actives largely listed as inhibitors | 410,000 tested, 1.2% active; calls by dose curve; tested in HEK293T cells; also: read-out not given here; potency is read from the fitted curve at half-maximal effect; nearly all actives have a fitted effect of over 45% in size
AmpC inh no detg: inhibitors of E. coli AmpC beta-lactamase without detergent; AmpC nitrocefin hydrolysis, absorbance 480 nm, 0.0001% Triton; Potency, µM (titrated, usually from 57.1 µM), for the others: top-dose activity change, negative = inhibition, hits mostly inhibitors; 330,000 tested, 0.52% active; AID 485341;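 also: potency is read from the fitted curve at half-maximal effect; plate controls were no compound for no effect and no enzyme for full effect; nearly all actives have a fitted effect of over 20% in size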
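AmpC (5.3 nM in the dispensed reagent) in 20 mM phosphate pH 7.0 with 0.01% (detergent screen) or 0.0001% Triton X-100 was preincubated with compounds for 15 min at room temperature. Nitrocefin was then added from an 800 uM solution, and hydrolysis was followed at 480 nm.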
HCMV antiviral: blocks human cytomegalovirus replication; HFF cells, HCMV-luciferase reporter, 72 h; hits give low values; activity change, negative = inhibition, % at 57.5 µM; 410,000 tested, 4.5% active; in the data active = activity change below about -60%; inconclusive = no clear call, values can overlap the other calls; inactive = above about -39%
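Luciferase read-out from HCMV-luciferase-infected HFFs (MOI 1 PFU/cell) 72 h post infection at 37C; compounds added after 16 h cell attachment; activity normalized between buffer-only basal and Salinomycin (10uM) inhibitor controls.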
Starred values were filed as active, the others as inactive; ? = inconclusive; nt = no result given; [ ] = dose if it differs, or a comment. Only some compounds are listed: those with a hit (about 7.3% of all), similar ones and a draw of the others. Unless noted, calls follow the shape of the dose curve; as a rule, active = well fitted curve in the direction sought with a large enough effect; inconclusive = small, poorly fitted or top-dose-only effect, or another doubt; inactive = no such curve, though single readings can be large; an effect the other way counts as inactive or inconclusive. Unless noted, % is scaled to controls: 0 for no effect and ±100 for the full control effect.

SMILES	HCV inhibitor	AmpC inh detg	FMDV antiviral	AmpC inh no detg	HCMV antiviral
Cn1c(=O)cnc2cnc(Oc3ccccc3)nc21	nt	nt	0%	nt	nt
CC1Cc2cc(S(=O)(=O)CCC(=O)Nc3ccc(OC(F)(F)F)cc3)ccc2N1C(=O)C1CC1 (stereo unspecified)	nt	21%	?	nt	?
CN(CCOc1ccc(Cl)cc1)C(=O)c1cccc(S(=O)(=O)N2CCN(c3ccc(F)cc3)CC2)c1	2.8µM*	nt	?	nt	nt
Nc1ccc(Sc2ccccc2)nc1	5%	nt	26%	nt	25
CCN(CCO)c1ncnc2c1sc1nc(CC(C)C)c3c(c12)CC(C)(C)OC3	14µM*	-11%	-14%	2%	12
Cc1ccc(C)c(N2CCN(C(=O)c3ccc(N4CCOCC4)c([N+](=O)[O-])c3)CC2)c1	?	1%	-13%	184%	1
CCOC(=O)c1c(-c2ccc(C)cc2)cn2ccccc12	10µM*	1%	0%	-5%	17
COc1cc2ccccc2cc1C(=O)N1CC(C)CC(C)C1 (stereo unspecified)	-11%	6%	-18%	12%	-33
CCOC(=O)Nc1sc(C)nc1-c1ccccc1	-2%	-18%	0%	-17%	-7
CCc1cc2c(N3CCN(c4ccccc4)CC3)ncnc2s1	8.9µM*	3%	25µM*	-10%	-70*
Cc1ccccc1N=C1SC(CC(=O)Nc2ccc3ccccc3c2)C(=O)N1Cc1ccccn1 (stereo unspecified)	10µM*	-1%	?	-4%	-8
Cc1ccc(C(=O)Nc2cccc(-c3nc(CNC(=O)C4(C)CC4)c(C)o3)c2)s1	nt	nt	28%	nt	nt
COc1cc(NC(=O)[C@@H](NC(=O)c2ccco2)C(C)C)c(OC)cc1NC(=O)c1ccccc1	7.9µM*	1%	-6%	-17%	-37
O=C(O)Cc1nn(Cc2ccc(Br)cc2F)c(=O)c2ccccc12	nt	nt	-16%	nt	nt
CN(C)S(=O)(=O)Oc1cccc(C(=O)Nc2ccc(Cl)c(Cl)c2)c1	?	?	2%	-25%	?
O=C(CCl)Nc1sccc1C(=O)c1ccccc1	2%	nt	20µM*	nt	-14
C=C(C)[C@@H]1CC=C(CN2CCC(N3CCC(C(=O)N4CCCC4)CC3)CC2)CC1	?	-9%	?	84%	?
COC1=C(C)C(=O)C2=C(C1=O)C(CO)N1C(C#N)C3CC4C(C1C2N1CCOC41)N3C (stereo unspecified)	nt	nt	?	nt	-99*
COc1ccc(Oc2nc3c(c(=O)n(C)c(=O)n3C)n2C)cc1	0%	-8%	-10%	-9%	-37
O=c1cc(CSc2n[nH]c(=O)n2C2CC2)c2ccc(O)cc2o1	13%	-6%	16%	-26%	41
CC(C)(C)OC(=O)N1CCC[C@H]1c1nnc(SCc2ccc(Cl)cc2Cl)o1	?	2%	40µM*	nt	9
COc1ccc(C(=O)Nc2cccc(C)n2)cc1S(=O)(=O)N1CCCc2ccccc21	2.5µM*	nt	-27%	nt	-72*
CCC(C)Oc1cccc(C(=O)Nc2ccccc2N2CCOCC2)c1 (stereo unspecified)	7.1µM*	3%	-5%	5%	-27
CCOC(=O)C1CCN(C(=O)CCc2nc3sc4c(c3c(=O)[nH]2)CCCC4)CC1	-2%[8.37 µM]	?	-11%	71%	-15
Cc1ccc(C)c(N2CCN(CCCNC(=O)Cn3cc4c(n3)CCCCC4)CC2)c1	5.6µM*	-11%	?	?	-30
SMILES	HCV inhibitor	AmpC inh detg	FMDV antiviral	AmpC inh no detg	HCMV antiviral
C/C(=N\NC(=O)c1cc(C)nc2ccccc12)c1ccccn1	2.8µM*	-5%	-26%	-13%	-114*
Oc1ccc2c(c1)c1ccccc1c1ncccc21	11µM*	nt	-24%	nt	13
CN(c1ccccc1)c1cc(Br)nc(Br)c1	6%	nt	-9%	nt	-34
Cc1ccc(CNC(=O)Cn2ncc3c([nH]c4ccc(C)cc43)c2=O)cc1	nt	3%	3%	nt	2
CC(=O)N1CCN2C(=O)C1CCCC(=O)c1cc(C3CCCCC3)ccc12 (stereo unspecified)	8%	-13%	16%	-3%	6
CCc1ccc(NC(=O)CN(c2ccc(Cl)cc2)S(=O)(=O)c2ccsc2C(=O)OC)cc1	nt	7%	-4%	nt	6
COc1cccc(-n2nc(C#N)c(Cl)cc2=O)c1	?	-1%	11µM*	-21%	-96*
O=C(Nc1cccnc1)Nc1cccc(F)c1	18%	5%	20%	-30%	-31
Cc1nn(-c2ccccc2)c(C)c1NC(=O)COC(=O)CC(C)c1ccccc1 (stereo unspecified)	?	-5%	-11%	76%	-63*
O=C(NC1CCCC1)C1CCN(S(=O)(=O)c2ccccc2)CC1	0%	?	-1%	-14%	-5
COc1ccc(F)cc1S(=O)(=O)NCCc1csc(-c2ccc(Cl)cc2)n1	nt	23%	28%	nt	-15
Cc1ccccc1OCC(=O)N1N=C(C(F)(F)F)CC1(O)C(C)(C)C (stereo unspecified)	-4%	-1%	-21%	1%	2
CN1C(=O)c2c(sc3c2CC(C)(C)SC3)N2CCN=C12	11µM*	7%	?	117%	-5
O=C(/C=C/c1ccc([N+](=O)[O-])cc1)/C=C/c1ccco1	nt	-11%	nt	20µM*	-19
OCCN1CCN(Cc2ccc3c(c2)CN(Cc2ccc4ccccc4c2)CCO3)CC1	nt	nt	8%	nt	nt
CCOC1=CC(=O)N(CCN)C1	nt	nt	nt	nt	-5
Cc1ccc(-c2nc(CSCC(=O)N3CCN(c4ccccn4)CC3)c(C)o2)cc1	?	-7%	?	114%	?
COc1ccc(C(=O)N2CCn3c(nnc3C(=O)N3CCCCC3)C2)cc1	nt	nt	nt	nt	8
O=C(NN=Cc1cccc([N+](=O)[O-])c1)c1cc(-c2cccnc2)nc2ccccc12	?	nt	28µM*	-15%	-14
Cc1scc(C(=O)NNC(=S)NC(C)c2ccccc2)c1C (stereo unspecified)	-14%	-2%	-1%	-6%	-78*
Cc1ccc(C)c(N2CCN(CCCNC(=O)Cn3cc4c(n3)CCC(C)C4)CC2)c1 (stereo unspecified)	-13%	?	0%	35µM*	-2
O=C1C2C(c3ccccc3)C=CC(c3ccccc3)C2C(=O)N1CCCO (stereo unspecified)	6%	2%	32µM*	118%	-21
CCOC(=O)c1[nH]c(C)c(CCC(=O)Nc2cccc(C(F)(F)F)c2)c1C	nt	22%	-19%	nt	-24
O=C(COC(=O)Cc1c(Cl)cccc1Cl)Nc1ccccc1-c1ccccc1	?	2%	?	-45%	12
